Test [1] can be described thus: small molecules captured by biotinylated probe aFSTL3 – biochemical, small-molecule microarray, fluorescence 635/667, stem cell growth factor project, primary screen (AID 1064).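 Further: measures binding of the biotinylated anti-FSTL3 antibody to printed compounds.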 The note with it: higher = more signal.
The nature of test [2]: binders from COS7 lysate, DM2A8 probe, primary screen, torsin A project, cell lysate, small-molecule microarray, fluorescence 635/667 (AID 1065). The note with it: higher = more signal, COS7 lysate expressing mutant human TOR1A.
The nature of test [3]: small molecules captured by biotinylated probe aFGF2 – biochemical, small-molecule microarray, fluorescence 635/667, stem cell growth factor project, primary screen (AID 1067).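 Further: measures binding of biotinylated aFGF2 protein to printed compounds on slides; z-score merges feature fluorescence and signal-to-noise across triplicate slides.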 The note with it: higher = more signal.
Test [4] is described as follows: small molecules captured by biotinylated probe aFGF10 – biochemical, small-molecule microarray, fluorescence 635/667, stem cell growth factor project, primary screen (AID 1071).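 Further: score merges 667 nm spot intensity and signal to noise from triplicate slides.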 The note with it: higher = more signal.
In test [5] the target is Neurogenic locus notch homolog protein 2 (Homo sapiens) (UniProt Q04721). The test is described as follows: small molecules binding Notch2 protein – biochemical, small-molecule microarray, 635 nm fluorescence, stem cell growth factors, primary screen (AID 1073). The conditions noted are these: higher = more signal.
In test [6] the target is Pro-neuregulin-1, membrane-bound isoform (Homo sapiens) (UniProt Q02297). The experiment in a line: small molecules binding neuregulin-1 protein – biochemical, small-molecule microarray, fluorescence 635/667, psychiatric disease protein project, primary screen (AID 1075).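 Further: score combines 667 nm spot fluorescence with signal to noise.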 The conditions noted are these: NRG1 binding, 635 nm fluorescence, higher = more signal.
The test system of test [7] is Neuregulin-1 EGF-like domain. The experiment in a line: small molecules binding NRG1 EGF domain – biochemical, small-molecule microarray, 635 nm fluorescence, primary screen (AID 1081).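 Further: binding of the protein to compounds printed on small-molecule microarray slides.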 The conditions noted are these: higher = more signal.
The nature of test [8]: FRG1 expression reporter modulators in myotubes – cell-based, C2C12 myotubes, firefly/Renilla luciferase, luminescence, FRG1 inhibition for FSHD, primary screen (AID 1084). The conditions noted are these: FRG1 promoter luciferase, higher = more signal, called active from +8 up or from −8 down.
Test [9] can be described thus: small molecules captured by biotinylated probe aFST – biochemical, small-molecule microarray, fluorescence 635/667, stem cell growth factor project, primary screen (AID 1086).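 Further: score merges 667 nm fluorescence with signal-to-noise of each printed compound spot.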 The note with it: higher = more signal.
Test [10] can be described thus: binders of probe aHhip on microarray, primary screen, stem cell growth factor project, biochemical, small-molecule microarray, fluorescence 635/667 (AID 1087).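 Further: score merges spot fluorescence at 667nm with spot signal to noise ratio.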 The note with it: higher = more signal.

Activity calls are given as the source filed them.

Pro-neuregulin-1, membrane-bound isoform (Homo sapiens), sequence (Q02297 whole entry, looked up, the tested form may be a part, canonical isoform): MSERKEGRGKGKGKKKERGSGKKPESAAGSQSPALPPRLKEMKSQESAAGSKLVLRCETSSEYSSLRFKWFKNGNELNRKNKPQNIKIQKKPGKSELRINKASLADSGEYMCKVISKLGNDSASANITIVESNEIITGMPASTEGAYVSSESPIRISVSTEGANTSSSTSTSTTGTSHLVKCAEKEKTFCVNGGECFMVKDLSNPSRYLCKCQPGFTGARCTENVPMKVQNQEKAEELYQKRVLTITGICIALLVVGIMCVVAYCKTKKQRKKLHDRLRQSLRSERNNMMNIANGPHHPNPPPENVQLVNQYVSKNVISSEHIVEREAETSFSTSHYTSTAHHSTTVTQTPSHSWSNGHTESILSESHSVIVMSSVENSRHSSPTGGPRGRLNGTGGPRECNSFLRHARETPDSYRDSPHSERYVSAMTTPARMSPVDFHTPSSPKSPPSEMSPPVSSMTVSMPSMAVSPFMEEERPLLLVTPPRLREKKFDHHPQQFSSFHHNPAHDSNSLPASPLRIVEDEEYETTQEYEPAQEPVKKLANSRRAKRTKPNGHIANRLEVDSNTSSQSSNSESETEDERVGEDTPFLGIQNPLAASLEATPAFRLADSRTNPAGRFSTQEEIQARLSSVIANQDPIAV
Neurogenic locus notch homolog protein 2 (Homo sapiens), sequence (Q04721 whole entry, looked up, canonical isoform): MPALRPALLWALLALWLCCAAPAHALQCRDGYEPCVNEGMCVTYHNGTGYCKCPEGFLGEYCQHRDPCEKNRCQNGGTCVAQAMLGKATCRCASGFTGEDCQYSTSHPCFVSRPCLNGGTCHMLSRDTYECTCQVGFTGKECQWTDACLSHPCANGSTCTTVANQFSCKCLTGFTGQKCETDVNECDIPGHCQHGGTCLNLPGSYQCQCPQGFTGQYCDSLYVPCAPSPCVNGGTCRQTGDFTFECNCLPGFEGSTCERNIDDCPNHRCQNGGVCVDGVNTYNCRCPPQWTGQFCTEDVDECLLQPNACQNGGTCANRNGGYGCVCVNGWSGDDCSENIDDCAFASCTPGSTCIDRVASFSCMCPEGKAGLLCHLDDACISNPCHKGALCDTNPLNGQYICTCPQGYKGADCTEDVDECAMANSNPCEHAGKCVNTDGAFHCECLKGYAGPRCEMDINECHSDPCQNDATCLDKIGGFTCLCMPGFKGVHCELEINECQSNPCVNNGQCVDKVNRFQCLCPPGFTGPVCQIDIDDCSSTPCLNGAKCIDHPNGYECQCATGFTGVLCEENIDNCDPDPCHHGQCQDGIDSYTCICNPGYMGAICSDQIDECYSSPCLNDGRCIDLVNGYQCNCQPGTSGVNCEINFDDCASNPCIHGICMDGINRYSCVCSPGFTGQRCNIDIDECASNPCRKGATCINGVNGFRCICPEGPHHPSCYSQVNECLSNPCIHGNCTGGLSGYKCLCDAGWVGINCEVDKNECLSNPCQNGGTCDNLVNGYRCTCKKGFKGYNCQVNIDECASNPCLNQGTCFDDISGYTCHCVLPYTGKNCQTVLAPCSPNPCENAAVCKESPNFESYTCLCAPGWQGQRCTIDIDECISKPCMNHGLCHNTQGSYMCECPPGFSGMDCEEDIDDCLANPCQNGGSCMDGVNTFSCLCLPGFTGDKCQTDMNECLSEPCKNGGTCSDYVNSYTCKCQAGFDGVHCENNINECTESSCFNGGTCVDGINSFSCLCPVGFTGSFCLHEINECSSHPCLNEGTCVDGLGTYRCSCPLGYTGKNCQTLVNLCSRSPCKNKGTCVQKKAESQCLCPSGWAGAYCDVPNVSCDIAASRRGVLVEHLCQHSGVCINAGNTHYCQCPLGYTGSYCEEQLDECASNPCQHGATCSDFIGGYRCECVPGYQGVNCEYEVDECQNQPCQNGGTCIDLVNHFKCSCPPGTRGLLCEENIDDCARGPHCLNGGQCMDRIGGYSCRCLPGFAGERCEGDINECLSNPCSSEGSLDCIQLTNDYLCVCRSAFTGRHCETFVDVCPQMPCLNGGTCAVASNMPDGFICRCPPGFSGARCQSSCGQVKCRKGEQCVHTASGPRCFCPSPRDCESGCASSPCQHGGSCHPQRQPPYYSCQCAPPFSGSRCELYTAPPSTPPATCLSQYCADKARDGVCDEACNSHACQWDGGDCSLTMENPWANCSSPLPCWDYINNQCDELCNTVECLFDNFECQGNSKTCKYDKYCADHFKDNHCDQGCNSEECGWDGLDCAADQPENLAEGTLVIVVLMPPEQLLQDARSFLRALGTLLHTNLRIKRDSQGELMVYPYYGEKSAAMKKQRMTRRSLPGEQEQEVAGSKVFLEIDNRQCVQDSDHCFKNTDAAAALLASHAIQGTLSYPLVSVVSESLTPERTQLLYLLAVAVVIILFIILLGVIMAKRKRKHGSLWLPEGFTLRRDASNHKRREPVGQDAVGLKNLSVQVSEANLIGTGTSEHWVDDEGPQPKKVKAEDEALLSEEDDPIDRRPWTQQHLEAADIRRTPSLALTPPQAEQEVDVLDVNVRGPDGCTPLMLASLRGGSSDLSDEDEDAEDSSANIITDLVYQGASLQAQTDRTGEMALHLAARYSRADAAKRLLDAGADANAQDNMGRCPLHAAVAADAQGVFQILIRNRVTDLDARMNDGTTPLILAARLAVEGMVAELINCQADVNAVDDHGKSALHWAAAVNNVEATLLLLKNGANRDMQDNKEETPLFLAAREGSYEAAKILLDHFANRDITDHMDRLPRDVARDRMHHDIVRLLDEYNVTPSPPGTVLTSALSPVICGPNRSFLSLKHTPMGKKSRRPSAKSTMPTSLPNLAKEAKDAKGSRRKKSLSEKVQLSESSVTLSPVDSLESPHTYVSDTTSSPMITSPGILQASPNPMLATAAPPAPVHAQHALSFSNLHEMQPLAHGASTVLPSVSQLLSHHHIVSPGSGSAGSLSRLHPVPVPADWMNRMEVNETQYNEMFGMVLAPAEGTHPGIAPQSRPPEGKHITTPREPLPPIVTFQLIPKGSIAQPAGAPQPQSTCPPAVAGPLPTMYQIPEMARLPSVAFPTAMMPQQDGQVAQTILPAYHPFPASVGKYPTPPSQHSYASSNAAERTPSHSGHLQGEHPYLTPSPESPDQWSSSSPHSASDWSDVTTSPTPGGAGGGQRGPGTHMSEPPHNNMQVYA

Regarding `Cc1cc2c(nc1C)CCCCN2CC(C)ON=C[C@@H](C)[C@H](OCc1ccccc1)C(C)C` (stereo not given in full), the composite z-score is -0.0674 in [1]; -0.777 in [2]; -0.307 in [3]; -1.05 in test [4]; -1.38 in [5]; -0.317 in test [6]. Besides, the results for the composite z-score in [7], in test [9] and in test [10] were -0.366, -0.514 and -0.0994, respectively. The z-score in test [8] is -0.154 (inactive).
`CCN1C(=O)[C@H]2[C@H]3[C@H](O)[C@H](O)CC(=NO[C@@H](C)c4cn([C@H](CO)Cc5ccccc5)nn4)[C@@H]3CC[C@H]2C1=O`: the composite z-score in test [1] is -0.687; in [2] it was 0.387; in [3], -0.0704; in [4], 0.859; in test [5] it was 1.51; in [6], 0.256. The figures for the composite z-score in test [7], in test [9] and in test [10] were 0.971, 0.759 and -0.226, respectively. Further, in [8], the z-score was 0.345 (inactive).
`COC(=O)C=CCCc1coc(C=CCNC(=O)OC)n1`: the composite z-score in test [1] was -0.0195; in test [2] it was 0.924; in test [3], 0.202; in test [4] it was 0.833; in test [5], 0.485; in test [6] it was -0.0679. Moreover, the composite z-score was 0.492 in test [7], 1.04 in test [9] and 0.851 in [10]. Further, the z-score in test [8] was 0.721 (inactive).
In the case of `COc1ccc(COC(=O)NN=C2C[C@@H](O)[C@@H](O)[C@@H]3[C@@H]4C(=O)N(C5CCCCC5)C(=O)[C@@H]4CC[C@H]23)cc1`, the composite z-score in test [1] is 1.21; in [2] it was 0.588; in [3], -0.0784; in test [4], -0.396; in test [5], -0.961; in [6], -0.255. Further, the composite z-score is -0.194 in test [7], 0.524 in test [9] and -0.409 in test [10]. For the same compound, the z-score in [8] was 0.248 (inactive).
For `O=C(NN=C1C[C@@H](O)[C@@H](O)[C@@H]2[C@@H]3C(=O)N(Cc4ccccc4)C(=O)[C@@H]3CC[C@@H]12)OCc1ccccc1`, the composite z-score in test [1] was -0.404; in [2], 0.408; in test [3], -0.0229; in test [4], 0.155; in test [5], 0.495; in [6], -0.358. The composite z-score in [7] is -0.871; in test [9] it was -0.0711; in test [10], 0.233. Further, the z-score in test [8] is -0.119 (inactive).
For `COc1cccc([C@@H]2Oc3ccc(OC)cc3C(=O)[C@H]2O)c1`, the composite z-score was -0.457 in test [1]; 0.0796 in test [2]; 0.0288 in test [3]; 0.209 in test [4]; 0.5 in test [5]; 0.788 in test [6]. Besides, the composite z-score in test [7] is 1.04; in [9] it was -0.0662; in test [10], -0.0994. For the same compound, the z-score in test [8] was 7.25 (inactive).
Turning to `Cc1cc2c(nc1C)CCCN2CC(O)CN1CCCc2nc(C)c(C)cc21`, the composite z-score came out at 0.472 in test [1]; 1.49 in [2]; 0.178 in test [3]; 0.204 in test [4]; 0.4 in [5]; 0.752 in test [6]. In addition, the composite z-score in [7] is 0.998; in [9] it was 0.759; in test [10] it was 1.35. For the same compound, the z-score in test [8] is -0.0397 (inactive).
As to `C#CCCCON=C1[C@H]2CCn3c(=O)n(-c4ccccc4)c(=O)n3[C@H]2[C@H](O)[C@@H]2O[C@H]12`, the composite z-score in test [1] was -0.306; in test [2], 0.0575; in test [3] it was -0.24; in [4] it was 0.201; in test [5] it was 0.47; in [6], -0.0335. For the same compound, the composite z-score in test [7] was 0.478; in [9], 0.212; in test [10], -0.134. Also, the z-score in [8] was -1.91 (inactive).
As to `CO[C@@H]1COC(=O)[C@@H](C)NC(=O)CC=C[C@@H](C)[C@H](NS(=O)(=O)c2ccc(C)cc2)COC(=O)[C@H](C)NC(=O)CC=C[C@H]1C`, the composite z-score is -0.505 in [1]; 0.441 in test [2]; -0.119 in test [3]; 0.189 in [4]; -0.167 in [5]; -0.523 in test [6]. Further, the composite z-score is 0.388 in test [7], -0.0334 in [9] and 0.168 in [10]. For the same compound, the z-score in test [8] is 0.0404 (inactive).
In the case of `Cc1ccc(S(=O)(=O)N[C@@H]2COC(=O)[C@@H](C)COC(=O)CC=C[C@H]2C)cc1`, the composite z-score in [1] is -0.305; in test [2], 0.155; in [3] it was -0.0777; in test [4], 0.259; in [5], 0.672; in [6] it was -0.126. Also, the composite z-score in test [7] was 0.167; in test [9], 0.045; in test [10] it was 0.251. Besides, the z-score in test [8] is 0.204 (inactive).
For the compound `CCOC(=O)[C@H](CC(C)C)NC(=O)CCC1CC(OC(=O)NCCc2ccc(F)cc2)CC2(CCCC(COC(=O)NCC(c3ccccc3)c3ccccc3)O2)O1` (stereo not given in full), the composite z-score in [1] is -0.65; in test [2], 0.149; in test [3] it was -0.136; in [4] it was 0.433; in test [5], 0.787; in test [6] it was 0.221. Moreover, the composite z-score is 1.12 in [7], 0.0026 in test [9] and -0.236 in test [10]. In [8], the z-score was 2.36 (inactive).
For the compound `CC(CCC(=O)OC[C@H]1O[C@H](C#Cc2ccccc2)C=C[C@@H]1Oc1ccc(C)cc1)=NO[C@H](C)c1cn([C@H](CO)Cc2ccccc2)nn1`, the composite z-score in test [1] is -0.544; in test [2], -0.0618; in test [3], -0.122; in [4], 0.191; in test [5], 0.369; in [6], 0.527. Besides, the composite z-score was 0.529 in test [7], 0.337 in test [9] and -0.211 in [10]. The z-score in test [8] was 0.546 (inactive).
In the case of `CC(C)(C)N1C(=O)[C@H]2[C@H]3[C@H](O)[C@H](O)CC(=O)[C@@H]3CC[C@H]2C1=O`, the composite z-score in [1] was 1.64; in test [2], 0.0227; in [3], -0.156; in [4], 0.673; in test [5], 0.259; in test [6] it was -0.404. The composite z-score in test [7] was 0.304; in [9], 0.723; in test [10], -0.0645. For the same compound, the z-score in test [8] is -0.255 (inactive).
Consider `CCN1C(=O)[C@H]2[C@H]3[C@H](O)[C@H](O)CC(=NOC[C@H]4O[C@H](c5ccccc5)C=C[C@@H]4Oc4ccc(OC)cc4)[C@@H]3CC[C@H]2C1=O`, for which the composite z-score in [1] is -0.0474; in [2], 0.174; in test [3], 0.0338; in test [4], 0.999; in test [5], 0.887; in test [6], 0.488. In addition, the figures for the composite z-score in test [7], in test [9] and in [10] were 0.953, 0.0352 and 0.351, respectively. Also, the z-score in [8] was 0.52 (inactive).
Regarding `COc1ccc(COC(=O)NN=C2C[C@@H](O)[C@@H](O)[C@@H]3[C@@H]4C(=O)N(c5cccc(Oc6ccccc6)c5)C(=O)[C@@H]4CC[C@@H]23)cc1`, the composite z-score in test [1] was 0.809; in test [2] it was -0.107; in test [3] it was -0.0363; in test [4], -0.135; in [5] it was -0.423; in test [6] it was -0.0521. The values for the composite z-score in [7], in [9] and in test [10] were -0.265, 0.88 and 0.262, respectively. In test [8], the z-score is 0.331 (inactive).
For `COC(=O)[C@@H]1CC[C@H](C)[C@@H](c2ccc(C)cc2)N1C(=O)c1ccc(C=NOC[C@@H](C)[C@H](OCc2ccccc2)C(C)C)cc1`, the composite z-score is -0.613 in [1]; 0.191 in test [2]; -0.0707 in test [3]; 0.41 in test [4]; 1.13 in test [5]; 0.855 in test [6]. The figures for the composite z-score in [7], in [9] and in [10] were 1, 0.38 and 0.0373, respectively. In addition, in [8], the z-score is -0.229 (inactive).
`COC(=O)CC=C[C@@H](C)[C@@H](C=NOCC[C@@H]1C=C[C@H](OC(C)=O)[C@@H](COC(C)=O)O1)NS(=O)(=O)c1ccc(C)cc1`: the composite z-score is -0.186 in test [1]; 1.86 in [2]; -0.129 in test [3]; -0.371 in test [4]; -0.134 in test [5]; -0.512 in test [6]. The composite z-score was -0.123 in test [7], 0.153 in test [9] and -0.0296 in test [10]. Besides, in [8], the z-score is 0.0469 (inactive).

(Values after PubChem BioAssay.)
